# Assay outcomes: PubChem BioAssay, National Center for Advancing Translational Sciences (NCATS)
# Sampled rows, rich in hits. Any-hit rate of the full collection: about 17%.
# HT1080 IDH1KD tx = qHTS for induction of synthetic lethality in tumor cells producing 2HG: qHTS for the HT-1080-IDH1KD cell line. HT-1080 IDH1 knockdown viability, ATP luminescence, 48 h. AID 686971, 2013. Potency, µM (top dose mostly 46.1 µM), hits mostly cytotoxic. 360,000 compounds, 2% hits
#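 Viability of IDH1-knockdown HT-1080 fibrosarcoma cells was assessed by CellTiter-Glo after 48 h at 37 °C with titrated compound; concentration-effect curves were classified by fit quality and response size.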
# TDP1 cell CPT = qHTS for Inhibitors of human tyrosyl-DNA phosphodiesterase 1 (TDP1): qHTS in cells in presence of CPT; 420,000 compounds, 12% hits; Potency, µM (series often up to 46.2 µM), usual class: inhibitors; AID 686979, 2013; chicken DT40 Tdp1-/-;hTDP1 cells + 20 nM CPT, ATP luminescence, 48 h; further: nearly all actives have a fitted effect of over 55% in size
#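 Cell growth measured by CellTiter-Glo luminescence after a minimum 48 h, 37 C compound exposure with 20 nM CPT in Tdp1-knockout DT40 cells stably expressing hTDP1, seeded 400/well; qHTS titration format.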
# HT1080-NT tox = qHTS for induction of synthetic lethality in tumor cells producing 2HG: qHTS for the HT-1080-NT fibrosarcoma cell line. 360,000 compounds, 1.6% hits. AID 686970, 2013. HT-1080-NT fibrosarcoma viability, CellTiter-Glo ATP luminescence, 48 h. Potency, µM (top dose mostly 46.1 µM), actives largely listed as cytotoxic;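 further: NT is the 2HG producing partner of a matched IDH1 knockdown line; nearly all actives have a fitted effect of over 55% in size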
#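 HT-1080-NT; 750 cells/well; 5% FBS RPMI; 48 h compound, 37 degrees C; CellTiter-Glo luminescence; curve fitting and curve-class assignment.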
# HepG2 viability = qHTS for Inhibitors of TGF-b: Cytotox Counterscreen; HepG2 CAGA-GFP viability, ATP luminescence, 18 h; Potency, µM (top dose mostly 46.1 µM), usual class: cytotoxic; 410,000 compounds, 0.76% hits; AID 588856, 2011
#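 HepG2 CAGA-GFP cells (1000/well, DMEM with 1% FBS) received compound, then TGF-beta at 500 pg/mL final, and were incubated 18 hours at 37 degrees C. Viability was read by CellTiter-Glo luminescence. Media-only wells were set as complete cell-killing and DMSO as no toxicity.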
# DT40 TDP1 no CPT = qHTS for Inhibitors of human tyrosyl-DNA phosphodiesterase 1 (TDP1): qHTS in cells in absence of CPT; DT40 Tdp1-/- hTDP1 cells, no CPT, ATP luminescence, 48 h; Potency, µM (titrated, usually from 46.2 µM), hits mostly inhibitors; 420,000 compounds, 15% hits; further: nearly all actives have a fitted effect of over 55% in size
#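 Seeded 400 DT40-hTDP1 cells/well (vehicle DMSO, no 20 nM CPT); pinned compounds; ≥48 hr at 37 °C; CellTiter-Glo luminescence as viability measure.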
# TGFb inhibitor = qHTS for Inhibitors of TGF-b | HepG2 CAGA-GFP TGF-b/SMAD3 reporter, GFP fluorescence, 18 h; TGF-beta stimulated, 500 pg/mL final | Potency, µM (highest dose often 46.1 µM), actives largely listed as inhibitors | 410,000 compounds, 1.2% hits | AID 588855, 2011; further: nearly all actives have a fitted effect of over 65% in size
#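 Cell-based qHTS in HEPG2 carrying a CAGA-GFP Smad reporter; compounds added before 500 pg/mL final TGF-beta, 18 h incubation at 37 degrees C, GFP fluorescence quantified per cell by imaging cytometry.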
# Numbers stand for hits; i = inactive; ? = inconclusive; nt = no result given; ! = a repeat was not active; [ ] = dose if it differs, or a comment. The call rests on the fitted dose curve; in most records, active means well fitted curve in the direction sought with a large enough effect; inconclusive means small, poorly fitted or top-dose-only effect, or another doubt; inactive means no such curve, though single readings can be large; an effect the other way counts as inactive or inconclusive.
SMILES,HT1080 IDH1KD tx,TDP1 cell CPT,HT1080-NT tox,HepG2 viability,DT40 TDP1 no CPT,TGFb inhibitor
COC(=O)Cc1ccc(NC(=S)NCCSc2ccc(Cl)cc2)cc1,i,?,i,i,21µM,i
CC(C)CC1(C(=O)NCc2cc(F)cc(C(F)(F)F)c2)C=CCN1C(=O)c1ccccc1 (stereo not drawn),i,?,i,i,29µM,?
CCc1sc(C(=O)Nc2nccs2)cc1C,i,?,i,i,?,i
CC(C)N1CC(C(=O)Nc2cccc([N+](=O)[O-])c2)CC1=O (stereo not drawn),i,i,i,i,i,i
CCCC1OC2CC3C4CCC5=CC(=O)C=CC5(C)C4C(O)CC3(C)[C@]2(C(=O)CO)O1 (stereo partly drawn),nt,16µM,nt,nt,?,nt
CCN(CC)c1cc(C)c2cc(NC(=O)/C=C/c3cc(OC)c(OC)c(OC)c3)ccc2n1,nt,6.5µM,nt,10µM,7.3µM,16µM
COc1cc(NS(=O)(=O)c2ccc(OC)c(C)c2C)c(OC)cc1Cl,2.31µM,4.61µM,2.31µM,i,3.26µM,?
Oc1c(C(c2ccccc2)N2CCCCC2)ccc2ccccc12 (stereo not drawn),i,18µM,i,i,?,i
Cc1[nH]nc(-c2ccc(OCc3cnn(-c4ccccc4)c3)cc2O)c1Oc1ccccc1F,?,?,?,i,20.6µM,?
COc1ccc(OC)c(Nc2nc(=O)c3cccnc3s2)c1,i,21µM,i,i,i,i
CCC(CCNC(=O)c1ccccc1)(CCNC(=O)c1ccccc1)[N+](=O)[O-],i,i,i,i,i,i
COc1ccccc1C=NNc1ccc([N+](=O)[O-])cn1,i,i,i,i,i,i
CN(C)C(=O)COc1ccc(C(=O)/C=C/c2cccnc2)cc1,?,16µM,?,i,13µM,?
O=C(C(=O)N1CCC(Cc2ccccc2)CC1)c1cccs1,i,i,i,nt,i,nt
O=C(CCC1CCCN(C(=O)c2ccc3[nH]ccc3c2)C1)N1CCN(c2ccccn2)CC1 (stereo not drawn),i,23.1µM,i,i,20.6µM,i
COc1cccc(C2=NCCc3cc4c(cc32)OCO4)c1OC,i,i,i,i,?,i
CCN1C(=O)C(C(=O)Nc2ccc(OC)cc2)C2CC1(C)Oc1ccccc12 (stereo not drawn),i,i,i,i,i,?
COc1ccc(S(=O)(=O)N2CCCCC2c2cc(C(=O)NCc3ccccc3)no2)cc1 (stereo not drawn),i,26µM,i,i,?,i
O=C(Nc1cccc(Cn2cccn2)c1)c1cc2c(s1)CCCC2,?,?,i,i,11µM,i
O=C(Nc1ccc(Cl)cc1F)C1CC1,i,i,i,i,i,i
COc1ccc(CN2CC[C@H]3C=CC[C@@H](C(=O)Nc4ccc(Cl)c(C(F)(F)F)c4)[C@H]3C2=O)cc1OC,i,?,i,i,11.2µM,11.2µM!
Cc1nc(N2CCCC2)c2c(C(=O)Nc3cccc(C)c3C)c(C)oc2n1,nt,i,nt,i,i,i
CN1C(=O)c2cccc3c(S(=O)(=O)NCCc4ccccc4)ccc1c23,i,?,i,i,21µM,i
CN1CCN(C(=O)c2cnn(-c3ccc(F)cc3F)c2C2CCN(C(=O)OC(C)(C)C)CC2)CC1,nt,i,nt,i,i,i
COc1ccc(/C=N/NC(N)=S)cc1,i,?,?,i,?,i
SMILES,HT1080 IDH1KD tx,TDP1 cell CPT,HT1080-NT tox,HepG2 viability,DT40 TDP1 no CPT,TGFb inhibitor
CCOC(=O)c1cnc2ccc(C(=O)OC)cc2c1Nc1ccccc1CC,nt,16.4µM,nt,i,11.6µM,i
O=C(Nc1ccc2c(c1)OCO2)N1CCN(Cc2ccco2)CC1,i,i,i,i,i,i
COc1cc(OC)c(NC(=O)CCc2c(C)nc3c4c(C)cc(C)nc4nn3c2C)cc1Cl,nt,i,nt,i,i,i
COc1ccccc1NC(=O)CN1CCC(n2nnc3cc(F)ccc32)CC1,i,16µM,i,i,?,?
COc1ccc(Cl)cc1NC(=O)CN1CCC(n2nnc3cc(C)ccc32)CC1,?,?,i,i,23µM,i
Cc1ccc2cc(C=O)c(N(C)C)nc2c1,i,i,i,i,i,i
CC1(C)CC(=O)c2cnc(N3CCc4ccccc43)nc2C1,i,?,i,i,26µM,i
CN(C)CCCNc1nc2cc(-c3ccsc3)sc2c(=O)n1C,?,?,?,i,?,i
COc1ccccc1Nc1nn2c(=O)c3ccc(C(=O)NCc4cccs4)cc3nc2s1,nt,13µM,nt,i,16µM,i
Cc1noc(C)c1NC(=O)N(C)C[C@H]1Oc2ccc(NC(=O)Nc3ccc(C(F)(F)F)cc3)cc2C(=O)N([C@H](C)CO)C[C@@H]1C,i,i,i,i,i,i
CC(=O)c1c(C)nc2nc(-c3ccccc3)nn2c1C,nt,i,nt,i,i,i
CCCC1OC2C[C@@H]3[C@H]4CCC5=CC(=O)C=C[C@]5(C)[C@H]4C(O)C[C@]3(C)[C@]2(C(=O)CO)O1 (stereo partly drawn),nt,11µM,nt,i,?,i
COc1ccccc1OC(C)C(=O)N1CCC(c2nc3ccccc3s2)CC1 (stereo not drawn),nt,?,nt,i,?,?
Cc1ccn2c(NC(=O)c3ccccc3)c(-c3ccccc3)nc2c1,i,i,i,i,i,i
Cc1c(C(=O)N2CCN(C(C)C)CC2)sc2ncnc(NCc3ccco3)c12,nt,i[9.04 µM],nt,nt,i,nt
COc1cccc(-c2ccc(O)c(CNCc3cccc4ccccc34)c2)n1,nt,i,nt,nt,i,nt
